Measurements from PubChem BioAssay (NCATS).
“And” between values parts separate entries of the source, which are not always exact repeats. Equal entries are not always repeated. Records with an inconclusive call do not appear. A number with no mark means an inactive call. The source made the active and inactive calls. Calls come from the whole dose curve; as a rule, active = well fitted curve in the direction sought with a large enough effect; inconclusive = small, poorly fitted or top-dose-only effect, or another doubt; inactive = no such curve, though single readings can be large; an effect the other way counts as inactive or inconclusive.

Columns and labels:
[1] = Viability qHTS for spleen associated tyrosine kinase inhibitor (SYKi) naive MV4-11 cells (AID 1963823); note: nearly all actives have a fitted effect of over 40% in size
In short: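 SYKi-naive MV4-11 AML cells, 500 per well, were exposed to library compounds for 72 hr at 37 C, 5% CO2. Viability was then read by CellTiter-Glo luminescence after 10 min at room temperature.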

[2] = Viability qHTS for spleen associated tyrosine kinase inhibitor (SYKi) drug resistant MV4-11 cells (AID 1963824); note: nearly all actives have a fitted effect of over 35% in size
In short: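 SYK-inhibitor-resistant MV4-11 AML cells were seeded at 500 per well onto compound and cultured 72 hours (37 °C, 5% CO2). CellTiter-Glo was then added, and after 10 min at room temperature, luminescence gave viability.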

[3] = Quantitative highthroughput screen to assess conditional lethalithy of NOMO1 cells grown in RPMI1640 with dialyzed fetal bovine serum (RPMI+ds) (AID 1963877); note: nearly all actives have a fitted effect of over 30% in size;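 for Viability: series mostly up to about 46 µM; 100% = DMSO control wells and 0% = empty wells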
In short: (§1)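 Each medium arm—HPLM with 10% dialyzed FBS, or RPMI1640 with 5 mM glucose and 10% untreated or dialyzed FBS—was screened against an 11-point, 3-fold compound titration for 48 h at 37 °C, with CellTiter-Glo luminescence as endpoint.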

[4] = Quantitative highthroughput screen to assess conditional lethalithy of P12 Ichikawa cells grown in Human Plasma-Like Medium with dialyzed fetal bovine serum (HPLM+ds) (AID 1963879); conditions: Potency: viability; note: nearly all actives have a fitted effect of over 35% in size; for Viability: series mostly up to about 46 µM
In short: as §1

[5] = Quantitative highthroughput screen to assess conditional lethalithy of P12 Ichikawa cells grown in RPMI1640 with dialyzed fetal bovine serum (RPMI+ds) (AID 1963880); conditions: Potency: P12-Ichikawa viability; note: nearly all actives have a fitted effect of over 35% in size;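 for Viability: 100% = DMSO wells and 0% = empty wells on each plate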
In short: as §1

[6] = Quantitative highthroughput screen to assess conditional lethalithy of P12 Ichikawa cells grown in RPMI1640 with untreated serum (RPMI+s) (AID 1963881); conditions: Potency: viability; note: nearly all actives have a fitted effect of over 35% in size;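 for Viability: series mostly up to about 46 µM; 100% = DMSO wells and 0% = empty wells without cells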
In short: as §1

[7] = Quantitative highthroughput screen to assess conditional lethalithy of SEM cells grown in Human Plasma-Like Medium with dialyzed fetal bovine serum (HPLM+ds) (AID 1963882); note: nearly all actives have a fitted effect of over 35% in size; for Viability: series mostly up to about 46 µM
In short: as §1

[8] = Cellular viability qHTS for adrenocortical cancer (ACC) cell line NCI-H295R (AID 1963990); note: nearly all actives have a fitted effect of over 60% in size
In short: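 Luminescent ATP read-out (CellTiter-Glo, 20 min RT) after 48 h drug exposure of NCI-H295R cells; a titration up to 46 uM final. Data normalized to doxorubicin (100% inhibition) and DMSO (0%); 4-parameter fit gives IC50, max response.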

[9] = Quantitative highthroughput screen to assess conditional lethalithy of NOMO1 cells grown in Human Plasma-Like Medium with dialyzed fetal bovine serum (HPLM+ds) (AID 1963878); note: nearly all actives have a fitted effect of over 35% in size;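 for Viability: 100% = DMSO wells and 0% = empty wells on each plate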
In short: as §1

[10] = Quantitative highthroughput screen to assess conditional lethalithy of SEM cells grown in RPMI1640 with unreated serum (RPMI+s) (AID 1963883); note: nearly all actives have a fitted effect of over 35% in size;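 for Viability: 100% = DMSO wells and 0% = empty wells without cells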
In short: as §1

[11] = Quantitative highthroughput screen to assess conditional lethalithy of SEM cells grown in RPMI1640 with dialyzed fetal bovine serum (RPMI+ds) (AID 1963884); note: nearly all actives have a fitted effect of over 35% in size;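 for Viability: series mostly up to about 46 µM; 100% = DMSO control wells and 0% = empty wells without cells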
In short: as §1

[12] = Cellular viability qHTS for adrenocortical cancer (ACC) cell line SW-13 (AID 1963989); conditions: SW-13 ACC cells viability, CellTiter-Glo, 48 h; activity (max response): hits give low values; note: nearly all actives have a fitted effect of over 65% in size;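 for activity (max response): cells grown in serum-free medium with ITS supplement; % is set by controls: 0 for no effect and ±100 for the full control effect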
In short: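 SW-13 cells in ITS-supplemented serum-free DMEM were plated overnight, then exposed for 48 h at 37C to compound titrations (up to 46 uM final). Viability was read by CellTiter-Glo luminescence; four-parameter logistic fits gave IC50 and efficacy.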
Potency is the fitted concentration of half-maximal effect.

**Q.** For CON(C)C(=O)N1N=C(c2cc(F)ccc2F)S[C@@]1(CCCN)c1ccccc1, which Potency [1] is on record?
**A.** 0.0092 µM (active)

**Q.** What about the Potency [2] of the same compound?
**A.** 10.3 nM (active) and 3.3 nM (active)

**Q.** What about the Potency [3] of the same compound?
**A.** 0.0234 µM (active)

**Q.** What about the Potency [4] of the same compound?
**A.** 0.0263 µM (active)

**Q.** And the Potency [5]?
**A.** 0.0331 µM (active)

**Q.** What about the Potency [6] of the same compound?
**A.** 0.0209 µM (active)

**Q.** What about the Potency [7] of the same compound?
**A.** 0.0052 µM (active)

**Q.** And the Potency [8]?
**A.** 56.2 nM (active)

**Q.** What does the source list for COc1ccc2c(OCc3nnc4ccc(-c5ccccc5)nn34)ccnc2c1?
**A.** Potency [1]: inactive; Potency [2]: inactive; Potency [3]: inactive; Potency [9]: inactive; Potency [5]: inactive; Potency [6]: inactive; Potency [10]: 11.8 µM (active); Potency [11]: 18.7 µM (active); activity (max response) [12]: -4.03%

**Q.** What does the source list for O=C(Nc1ccccc1-c1cn2c(CN3CCNCC3)csc2n1)c1cnc2ccccc2n1?
**A.** Potency [1]: 9.2 µM (active); Potency [2]: 13 µM (active); Potency [3]: inactive; Potency [9]: inactive; Potency [7]: 18.7 µM (active); Potency [10]: 18.7 µM (active); Potency [11]: 13.2 µM (active); Potency [12]: 3.55 µM (active); Potency [8]: 7080 nM (active)

**Q.** Which Potency [1] does the source give for O=C(Nc1ncc(SCCN2CCCC2)s1)[C@]1(c2ccc(S(=O)(=O)C3CC3)cc2)C[C@@H]1C1CCCCC1 here?
**A.** 2.59 µM (active)

**Q.** What about the Potency [2] of the same compound?
**A.** 2.59 µM (active)

**Q.** What about the Potency [3] of the same compound?
**A.** 23.5 µM (active)

**Q.** What about the Potency [9] of the same compound?
**A.** 18.7 µM (active)

**Q.** What does the source list for CC(=O)CC(c1ccccc1)c1c(O)c2ccccc2oc1=O (stereo unspecified)?
**A.** Potency [1]: inactive; Potency [2]: inactive; Potency [3]: inactive; Potency [4]: inactive; Potency [5]: inactive; Potency [6]: inactive; Potency [7]: inactive; Potency [10]: inactive; Potency [11]: inactive; activity (max response) [12]: -5.83% and 0.968%; Potency [8]: inactive

**Q.** For CC(Oc1ccc(O)cc1)(P(=O)(O)O)P(=O)(O)O, which Potency [1] is on record?
**A.** inactive

**Q.** What about the Potency [2] of the same compound?
**A.** inactive

**Q.** And the Potency [3]?
**A.** 26.4 µM (active)

**Q.** What about the Potency [9] of the same compound?
**A.** 13.2 µM (active)

**Q.** And the activity (max response) [12]?
**A.** 1.35%

**Q.** What about the Potency [8] of the same compound?
**A.** inactive

**Q.** Which results are given for CC(O)C1C(=O)N2C(C(=O)O)=C(SC3CNC(C(=O)N(C)C)C3)C(C)C12 (stereo unspecified)?
**A.** Potency [1]: inactive; Potency [2]: inactive; Potency [3]: inactive; Potency [9]: inactive; Potency [4]: inactive; Potency [5]: inactive; Potency [7]: inactive; Potency [10]: inactive; Potency [11]: inactive

**Q.** Which results are given for C[C@@H]1C[C@H]2[C@@H]3CCC4=CC(=O)C=C[C@]4(C)[C@@]3(Cl)[C@@H](O)C[C@]2(C)[C@@]1(OC(=O)c1ccco1)C(=O)CCl?
**A.** Potency [1]: 16.8 µM (active) and 8.33 µM (active); Potency [2]: 8.41 µM (active) and 4.68 µM (active); Potency [3]: 6.62 µM (active); Potency [9]: 1.18 µM (active); Potency [7]: inactive; Potency [10]: inactive

**Q.** Which Potency [1] does the source give for O=C(CN1C(=O)C2(CCCC2)NC[C@H]1c1cc(F)cc(F)c1)Nc1ccc2c(c1)C[C@@]1(C2)C(=O)Nc2ncccc21 here?
**A.** inactive

**Q.** And the Potency [2]?
**A.** 18.6 µM (active)

**Q.** What about the Potency [9] of the same compound?
**A.** 20.9 µM (active)

**Q.** What about the Potency [4] of the same compound?
**A.** inactive

**Q.** And the Potency [5]?
**A.** inactive

**Q.** What about the Potency [6] of the same compound?
**A.** inactive

**Q.** What about the Potency [7] of the same compound?
**A.** inactive

**Q.** And the Potency [10]?
**A.** inactive

**Q.** And the Potency [11]?
**A.** inactive

**Q.** What about the activity (max response) [12] of the same compound?
**A.** -4.31%

**Q.** And the Potency [8]?
**A.** inactive

**Q.** With CNCCCC12CCC(c3ccccc31)c1ccccc12 as the compound, how does the Potency [1] read?
**A.** 18.8 µM (active) and 14.6 µM (active)

**Q.** What about the Potency [2] of the same compound?
**A.** 18.4 µM (active)

**Q.** What about the Potency [9] of the same compound?
**A.** 18.7 µM (active)

**Q.** What about the Potency [5] of the same compound?
**A.** 18.7 µM (active)

**Q.** What about the Potency [10] of the same compound?
**A.** inactive

**Q.** And the Potency [8]?
**A.** 23.1 µM (active) and 25.1 µM (active)

**Q.** For CN1CCN(c2cc(C(=O)Nc3ccc4c(c3)-c3c(c(C(N)=O)nn3-c3ccc(F)cc3)CC4)c(Cl)cn2)CC1, which Potency [1] is on record?
**A.** 4.11 µM (active)

**Q.** What about the Potency [2] of the same compound?
**A.** 2.59 µM (active)

**Q.** And the Potency [9]?
**A.** 26.4 µM (active)

**Q.** What about the Potency [7] of the same compound?
**A.** 23.5 µM (active)

**Q.** And the activity (max response) [12]?
**A.** -15.3%

**Q.** And the Potency [8]?
**A.** 25100 nM (active)

**Q.** What does the source list for CS(=O)(=O)c1cccc(CNc2nc(Nc3ccc4c(c3)CCC(=O)N4)ncc2C(F)(F)F)c1?
**A.** Potency [1]: 0.105 µM (active); Potency [2]: 0.164 µM (active); Potency [3]: 18.7 µM (active); Potency [7]: 8.33 µM (active); Potency [10]: 5.26 µM (active); Potency [11]: 6.62 µM (active)

**Q.** Which Potency [1] does the source give for C[C@@H](N)c1ccc(C(=O)Nc2ccnc3[nH]ccc23)cc1 here?
**A.** 4.17 µM (active)

**Q.** And the Potency [2]?
**A.** 10.3 µM (active)

**Q.** And the Potency [3]?
**A.** 18.7 µM (active)

**Q.** And the Potency [5]?
**A.** inactive

**Q.** What about the Potency [12] of the same compound?
**A.** 25.1 µM (active)

**Q.** For Nc1nc(=S)c2[nH]cnc2[nH]1, which Potency [1] is on record?
**A.** 0.934 µM (active)

**Q.** What about the Potency [2] of the same compound?
**A.** 1.05 µM (active)

**Q.** And the Potency [3]?
**A.** 7.43 µM (active)

**Q.** What about the Potency [6] of the same compound?
**A.** 20.9 µM (active)

**Q.** What about the Potency [12] of the same compound?
**A.** 3.26 µM (active) and 2.82 µM (active)

**Q.** What about the Potency [8] of the same compound?
**A.** 731 nM (active) and 1.12 µM (active)

**Q.** For S=C(NCc1ccc2c(c1)OCO2)N1CCN(c2ncnc3c2oc2ccccc23)CC1, which Potency [1] is on record?
**A.** 3.32 µM (active)

**Q.** What about the Potency [2] of the same compound?
**A.** 1.86 µM (active)

**Q.** And the Potency [9]?
**A.** 38.2 µM (active)

**Q.** And the Potency [10]?
**A.** 42.9 µM (active)

**Q.** And the Potency [11]?
**A.** 27 µM (active)

**Q.** Which Potency [1] does the source give for CCCCCCCCCCCCc1ccc(S(=O)(=O)Nc2nncs2)cc1 here?
**A.** 16.4 µM (active)

**Q.** And the Potency [2]?
**A.** inactive

**Q.** What about the Potency [9] of the same compound?
**A.** 7.43 µM (active)

**Q.** And the Potency [6]?
**A.** inactive

**Q.** What about the Potency [7] of the same compound?
**A.** inactive

**Q.** What about the Potency [10] of the same compound?
**A.** 3.32 µM (active)

**Q.** And the Potency [11]?
**A.** 6.62 µM (active)

**Q.** And the activity (max response) [12]?
**A.** -13.1%

**Q.** And the Potency [8]?
**A.** inactive

**Q.** For CC(C)C[C@H](NC(=O)CNC(=O)c1cc(Cl)ccc1Cl)B(O)O, which Potency [1] is on record?
**A.** 0.0934 µM (active)

**Q.** What about the Potency [2] of the same compound?
**A.** 0.0934 µM (active)

**Q.** And the Potency [3]?
**A.** 0.418 µM (active)

**Q.** What about the Potency [12] of the same compound?
**A.** 2 µM (active)

**Q.** And the Potency [8]?
**A.** 398 nM (active)
